Several values for one entry are separate records, joined by “and”; a condition that tells them apart may be missing. Equal values may be shown once. In all, about 330,000 compounds went through this assay and about 1,100 (0.33%) were called active. The entries come from a sample that favours actives as a whole. Unmarked numbers belong to inactive results. Cut-off read from the data, not from the text of the source: active = inhibition above about 85%; inactive = the rest.

This experiment in a line: growth inhibition of S. aureus RN4220, primary screen, OD600 (AID 1259311).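 Note: plate controls were untreated cells for no effect and reference antibiotic for full effect.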 Conditions: OD600, 16 h, stronger effect = higher value.
Regarding `O=C(NC(Nc1nc2ccc([N+](=O)[O-])cc2s1)(C(F)(F)F)C(F)(F)F)c1ccccc1`, the inhibition is 100% (active).
The figure for `CCCn1c(=O)c(C(=O)Nc2cc(C)ccn2)c(O)c2ccccc21` is 8.88%; for `Cc1c(CCOC(=O)c2cc([N+](=O)[O-])ccc2Cl)sc[n+]1CCCCS(=O)(=O)[O-]` it is -3.66%; for `COc1cccc(C(=O)NCC(=O)NN=Cc2c(C)[nH]c3ccccc23)c1` it is 4.11%.
With `S=c1[nH]nc(COc2ccccc2)n1N=C/C=C/c1ccccc1` the figure was 7.1%.
The figure for `Oc1ccccc1C1=NN(c2ccccc2)C(c2ccccc2)C1` (stereo not drawn) is 94% (active); for `O=C(Nc1ccc2ccccc2c1)/C(=C/c1cccc(Br)c1)NC(=O)c1ccco1` it is 0.361%.
On to `C/[N+]([O-])=C\c1ccc([N+](=O)[O-])o1`, for which the inhibition was 97.6% (active).
Turning to `O=C(NN=Cc1ccc(OC(F)F)cc1OC(F)F)c1ccc(Br)cc1`, the inhibition is 3.44%.
Consider `Cc1cccc(-n2c(C)cc(C=NO)c2C)c1`, for which the inhibition is -4.73%.
With `O=c1c2ccccc2nc(/C=C/c2ccco2)n1-c1ccccc1O` the figure was 95.7% (active); with `COc1ccc(CC(O)=C(C#N)c2nc3ccccc3[nH]2)cc1OC`, -2.45%.
The figure for `C#CCOCCOCCOCCNc1nc(N2CCN(C(=O)C(Cc3cc4ccccc4[nH]3)n3cc(C(N)CC(C)C)nn3)CC2)nc(N2CCN(C(=O)C(Cc3ccc(O)cc3)n3cc(C(N)C(C)CC)nn3)CC2)n1` (stereo not drawn) is -1.75%; for `CC1=NOC(=O)C1=Cc1ccc(-c2ccc(Cl)c(C(=O)O)c2)o1` it is 3.22%.
The figure for `O=C(Nc1nnc(-c2ccco2)o1)c1ccc(S(=O)(=O)N2CCOCC2)cc1` is 1.85%; for `Cc1ccc(N2C(=O)C3N=NN(CC(=O)N4N=C(c5cccc6ccccc56)CC4c4ccccc4)C3C2=O)cc1` (stereo not drawn) it is 1.33%.
On to `CN1CCN(CCNC(=O)Nc2ccc([N+](=O)[O-])cc2)CC1`, for which the inhibition was 2.31%.
With `Cc1ccc(OCC(=O)NN=Cc2cc([N+](=O)[O-])ccc2N2CCCCC2)cc1` the figure was 15.8%; with `NC1=NCC(Cc2ccc(O)cc2)N1CC1CCCCC1` (stereo not drawn), 4.08% and -3.38%.
The figure for `C[C@]12CCC(O)CC1CCC1C2CC[C@]2(C)C(O)CCC12` (stereo partly drawn) is 7.5%; for `COc1ccc(C(=O)NN=Cc2ccc(OC(=O)c3cccc4ccccc34)c([N+](=O)[O-])c2)cc1` it is 95.4% (active); for `Cc1cc(C)n(C(=O)CCNC(=O)c2ccccc2Cl)n1` it is 4.12%.
The figure for `CCOC1OC(C(=O)N2CCCCCCC2)=CC(c2ccc(C(F)(F)F)cc2)C1CCCO` (stereo not drawn) is 7.41% and 6.78%.
Consider `COc1ccc(/C=C/C(=O)c2cc(Br)ccc(=O)c2O)cc1`, for which the inhibition was 94.3% (active).
As for `COc1cccc(-c2nnc(NC(=O)c3ccc(S(=O)(=O)N(CC(C)C)CC(C)C)cc3)o2)c1`, the inhibition was 99.9% (active).
The figure for `Cc1ccc(C=NNC(=O)CSc2nc3ccccc3c(=O)n2-c2ccccc2)s1` is -0.0121%; for `O=C(c1cccc([N+](=O)[O-])c1)N1CCN(Cc2ccccc2)CC1` it is 2.33%.
For `COc1cc(C(=O)NN=Cc2cn(Cc3cccc(F)c3)c3ccccc23)ccc1O`, the inhibition is -2.54%.
The figure for `Cc1ccc(OCC(=O)NNC(=S)NCc2ccccc2)cc1` is 3.38%; for `CCCn1c(=O)c(-c2ccccc2)c(O)c2ccccc21` it is 4.44%; for `COc1ccc(C=NN=Cc2ccc(OC)c(OC)c2)cc1OC` it is -1.08%.
With `CCC1=C2CCC3C(=O)N(CC)C(=O)C3C2[C@@]2(Cc3ccccc3)C(=NCCOC)OC(=O)N2C1=O` (stereo partly drawn) the figure was 4.23%; with `CC(C)c1ccc2c(c1)c(SC(C)(C)C)c(CC(C)(C)C(=O)O)n2Cc1ccc(Cl)cc1`, 100% (active); with `CC(C(O)c1ccccc1)N(C)C(=O)CCc1ccccc1` (stereo not drawn), 0.814%.
`O=C(Nn1cnnc1)c1ccc([N+](=O)[O-])cc1`: the inhibition was 4.07%.
On to `Cc1cc(N=Nc2ccc3ccccc3c2)ccc1O`, for which the inhibition was 99.9% (active).
As for `COc1cccc(C=NNc2cc(-n3nc(C)cc3-c3ccccc3)ncn2)c1O`, the inhibition is 99.8% (active).
Regarding `NC(Cc1ccc(O)cc1)c1cn(C(CCC(=O)O)C(=O)N2CCNCC2)nn1` (stereo not drawn), the inhibition was 3.88%.
The figure for `S=C(Nc1ccccc1)Nc1ccc2ccccc2c1` is -8.9%; for `COC(=O)C1=C(c2cccc(OC)c2OC)CC2CCC1N2C(=O)NCCNC(C)=O` (stereo not drawn) it is 2.83%.
Regarding `CCc1ccc2c(c1)C1(NN=C(c3ccccc3)S1)C(=O)N2` (stereo not drawn), the inhibition is 92.6% (active).
With `N#Cc1ccc(CSc2ncccn2)cc1` the figure was 3.27%.
With `CC(NC(=O)c1nc[nH]c1C(=O)NC(C)c1ccccc1)C(=O)OCc1ccccc1` (stereo not drawn) the figure was 6.68%; with `COc1ccc2c(c1)SC(C)CC2=O` (stereo not drawn), -12.2%; with `Cn1cc(Cl)c(C(=O)NNC(=S)Nc2cccc(Cl)c2)n1`, 4.73%.
As for `Cc1cc(C(=O)NN=Cc2cc(Cl)cc([N+](=O)[O-])c2O)n[nH]1`, the inhibition is 7.38%.
As to `COc1ccc(C2C=CCN(C(=O)Nc3ccccc3-c3ccccc3)CC(=O)N2Cc2ccc(F)cc2)cc1` (stereo not drawn), the inhibition was 4.3%.
Regarding `CNC(=O)C(=NO)c1ccccc1`, the inhibition was 0.94%.
With `CCCCC1CC1C(NC(=O)c1ccccc1)c1ccccc1C(F)(F)F` (stereo not drawn) the figure was 9.97%; with `O=C(CN1CCSCC1)NN=Cc1ccc(F)cc1F`, 6.36%; with `O=C(CSc1nc2ccccc2c(=O)n1-c1ccc(F)cc1)NC1CC1`, -2.32%.
With `CN1CCc2c(sc(N=Cc3cc(Cl)ccc3O)c2C#N)C1` the figure was 5.61%.
On to `Nc1nonc1C(=O)NN=Cc1ccc([N+](=O)[O-])o1`, for which the inhibition was 21.6%.
As to `Cc1c(CN2CCC(CO)(CCOc3ccccc3)CC2)[nH]c2ccc(Cl)cc12`, the inhibition is 97.5% (active).
With `CCOC(=O)C1(CCOc2ccccc2)CCN(Cc2ccc(C#CCCO)cc2)CC1` the figure was 5.24%; with `COc1ccc(C(C)=NNC(=O)CSc2nnc(C)s2)cc1`, 6.45%.
Regarding `CC(=O)OC1CC[C@@]2(C)C(CCC3C4CCC(C(C)O)[C@@]4(C)CC(=O)C32)C1` (stereo partly drawn), the inhibition was 3.21%.
The figure for `O=C(NN=Cc1ccccc1)c1ccc(CN2C(=O)c3cccc4cccc2c34)cc1` is 0.745%.

The values above are taken from PubChem BioAssay AID1259311 (ICCB-Longwood Screening Facility, Harvard Medical School, 2017).
